Counter-ions that a name gives are not always drawn.
What was measured:
Test in all cases: lowest phenotypically active concentration; higher = less potent
Conditions in all cases: treatment time: 24 h
[1] = test system: A549-TP53BP1-CLTA
Procedure, shortened: (§1)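 The reporter lines, fifteen in total and built by gene editing in A549, HepG2 and WPMY1 cells, used BFP for segmentation alongside GFP and RFP/FusionRed markers. Each was treated at 0.3, 1, 3 or 9 µM for 24 h in four wells and then imaged live, with live-cell features normalised to solvent control wells. Deviation meant ≥3 of 4 wells beyond the 95th percentile of control Euclidean distances; reproducibility meant a median replicate Pearson correlation above the 95th percentile of non-replicates. Only conditions meeting both were scored as phenotypically active.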

[2] = test system: HepG2-TUBA1B-RELA
Procedure, shortened: as §1

[3] = test system: WPMY1-ACTB-RAB5A
Procedure, shortened: as §1

[4] = test system: WPMY1-CANX-COX4
Procedure, shortened: as §1

[5] = test system: WPMY1-TP53BP1-CLTA
Procedure, shortened: as §1

[6] = test system: HepG2-GM130-SQSTM1
Procedure, shortened: as §1

[7] = test system: HepG2-TP53BP1-CLTA
Procedure, shortened: as §1

[8] = test system: WPMY1-TUBA1B-RELA
Procedure, shortened: as §1

[9] = test system: A549-CANX-COX4
Procedure, shortened: as §1

[10] = test system: HepG2-CANX-COX4
Procedure, shortened: as §1

Measured: lowest phenotypically active concentration

COc1cc2ncnc(Nc3ccc(Cl)cc3F)c2cc1OC
3 µM: [1]

CCCNCC(O)COc1ccccc1C(=O)CCc1ccccc1 (stereo not given) [propafenone]
3 µM: [5]
9 µM: [1] | [2] | [3] | [4]

CC/C(=C(\CC)c1ccc(O)c(CN(CC)CC)c1)c1ccc(O)c(CN(CC)CC)c1
1 µM: [1] | [6] | [2] | [3] | [4]
9 µM: [5] | [8]
≤ 0.3 µM: [7]

O=C(O)Cc1cccc(OCCCN(Cc2cccc(C(F)(F)F)c2Cl)CC(c2ccccc2)c2ccccc2)c1 [GW 3965 hydrochloride]
9 µM: [9] | [10] | [2]

COc1ccc(CNC(=O)Nc2ncc([N+](=O)[O-])s2)cc1
9 µM: [1] | [4] | [5]

CCCCOc1cc(C(=O)NCCN(CC)CC)c2ccccc2n1 [cinchocaine]
9 µM: [1] | [7] | [3]

O=C(NOCC1CC1)c1ccc(F)c(F)c1Nc1ccc(I)cc1Cl
≤ 0.3 µM: [1] | [6] | [7] | [2]
1 µM: [10]

COc1cc(OC)c2cc(-c3ccncc3)cnc2c1 [DMPQ dihydrochloride]
9 µM: [1] | [10] | [4] | [5]

CSc1ccc2c(c1)N(CCC1CCCCN1C)c1ccccc1S2 (stereo not given) [thioridazine]
9 µM: [1] | [10] | [6] | [7] | [2] | [3] | [4] | [5] | [8]

Cc1ccc(NC2=CC(=O)c3sc(C)nc3C2=O)cc1 [Ryuvidine]
3 µM: [6] | [7] | [4]
1 µM: [1] | [3] | [8]

CC(C)OC(=O)c1cc2c(OCC(O)CNC(C)(C)C)cccc2[nH]1 (stereo not given)
9 µM: [1] | [2] | [4] | [5] | [8]
3 µM: [7] | [3]

NC(=O)c1cccc(-c2cc(Nc3ccc(OC(F)(F)F)cc3)ncn2)c1
3 µM: [3]
9 µM: [1] | [6] | [5]

O=C(O)[C@@H]1[C@H]2C[C@H]3c4[nH]c5ccccc5c4CCN3C[C@@H]2CC[C@@H]1O [Yohimbinic acid monohydrate]
9 µM: [1] | [3] | [4] | [5] | [8]

N#C/C(=C/c1ccc(-c2cc(Cl)ccc2Cl)o1)C(=O)Nc1cccc2ncccc12
9 µM: [4]

Cc1c(O)cccc1C(=O)N[C@@H](CSc1ccccc1)[C@H](O)CN1C[C@H]2CCCC[C@H]2C[C@H]1C(=O)NC(C)(C)C [nelfinavir]
9 µM: [6] | [2] | [4] | [8]
3 µM: [10] | [3]

Source: the supplement of paper PMC7411054
